In PubChem BioAssay:
Active and inactive are the calls of the source.

Tests used:
[1] = small molecules captured by biotinylated probe aFSTL3 – biochemical, small-molecule microarray, fluorescence 635/667, stem cell growth factor project, primary screen (AID 1064); conditions: higher = more signal;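 further: measures binding of the biotinylated anti-FSTL3 antibody to printed compounds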
[2] = binders from COS7 lysate, DM2A8 probe, primary screen, torsin A project, cell lysate, small-molecule microarray, fluorescence 635/667 (AID 1065); conditions: higher = more signal, COS7 lysate expressing mutant human TOR1A
[3] = small molecules captured by biotinylated probe aFGF2 – biochemical, small-molecule microarray, fluorescence 635/667, stem cell growth factor project, primary screen (AID 1067); conditions: higher = more signal;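 further: measures binding of biotinylated aFGF2 protein to printed compounds on slides; z-score merges feature fluorescence and signal-to-noise across triplicate slides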
[4] = small molecules captured by biotinylated probe aFGF10 – biochemical, small-molecule microarray, fluorescence 635/667, stem cell growth factor project, primary screen (AID 1071); conditions: higher = more signal;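 further: score merges 667 nm spot intensity and signal to noise from triplicate slides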
[5] = target: Neurogenic locus notch homolog protein 2 (Homo sapiens) (UniProt Q04721); test: small molecules binding Notch2 protein – biochemical, small-molecule microarray, 635 nm fluorescence, stem cell growth factors, primary screen (AID 1073); conditions: higher = more signal
[6] = target: Pro-neuregulin-1, membrane-bound isoform (Homo sapiens) (UniProt Q02297); test: small molecules binding neuregulin-1 protein – biochemical, small-molecule microarray, fluorescence 635/667, psychiatric disease protein project, primary screen (AID 1075); conditions: NRG1 binding, 635 nm fluorescence, higher = more signal;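 further: score combines 667 nm spot fluorescence with signal to noise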
[7] = tested on: Neuregulin-1 EGF-like domain; test: small molecules binding NRG1 EGF domain – biochemical, small-molecule microarray, 635 nm fluorescence, primary screen (AID 1081); conditions: higher = more signal;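 further: binding of the protein to compounds printed on small-molecule microarray slides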
[8] = FRG1 expression reporter modulators in myotubes – cell-based, C2C12 myotubes, firefly/Renilla luciferase, luminescence, FRG1 inhibition for FSHD, primary screen (AID 1084); conditions: FRG1 promoter luciferase, higher = more signal, called active from +8 up or from −8 down
[9] = small molecules captured by biotinylated probe aFST – biochemical, small-molecule microarray, fluorescence 635/667, stem cell growth factor project, primary screen (AID 1086); conditions: higher = more signal;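 further: score merges 667 nm fluorescence with signal-to-noise of each printed compound spot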
[10] = binders of probe aHhip on microarray, primary screen, stem cell growth factor project, biochemical, small-molecule microarray, fluorescence 635/667 (AID 1087); conditions: higher = more signal;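 further: score merges spot fluorescence at 667nm with spot signal to noise ratio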
[11] = tested on: PRMT1 (protein arginine N-methyltransferase 1); test: small molecules binding arginine methyltransferase PRMT1 – biochemical, small-molecule microarray, 635 nm fluorescence, primary screen (AID 1088); conditions: higher = more signal;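 further: binding of Prmt1 protein to compounds spotted on small-molecule microarray slides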
[12] = growth effects on S. cerevisiae YJM789 – YJM789 clinical isolate, OD600, 24 h, basal, primary screen (AID 1089); conditions: higher = more signal, called active from +8 up or from −8 down;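 further: growth of clinical yeast isolate S. cerevisiae YJM 789 seeded 1000 cells per well; test concentration not given here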
[13] = S. pombe growth modifiers, basal conditions – strain 972, OD600, 24 h, no modulator, primary screen (AID 1090);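 further: basal condition with compound alone and no growth modifier present; test concentration not given here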; conditions: S. pombe 972 growth, higher = more signal, called active from +8 up or from −8 down
[14] = budding yeast growth modifiers under rapamycin – strain BY4716, OD600, 96 h, primary screen (AID 1091); further: test concentration not given here; conditions: S. cerevisiae BY4716 + rapamycin, higher = more signal, called active from +8 up or from −8 down
[15] = target: Torsin-1A-interacting protein 2 (Homo sapiens) (UniProt Q8NFQ8); test: small molecules binding lysate-expressed LULL1 – cell lysate, human LULL1 lysate, 635/667 nm fluorescence, primary screen (AID 1092); conditions: small-molecule microarray, hLULL1 lysate binding, 635 nm fluorescence; higher = more signal;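 further: probe is lysate of COS7 cells overexpressing human LULL1; score merges per-feature 667 nm fluorescence with signal-to-noise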
[16] = optical density change of DRC41 E. coli – strain DRC41, OD650, 24 h, E. coli filamentation project, primary screen (AID 1093);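 further: MC1000 strain lacking acrAB efflux and sulA so SOS filamentation is blocked; test concentration not given here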; conditions: E. coli DRC41 growth, higher = more signal, called active from +8 up or from −8 down
[17] = probe aLefty2 binding to arrayed compounds – biochemical, biotinylated probe, 635/667 nm fluorescence, primary screen (AID 1094); conditions: small-molecule microarray, higher = more signal;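 further: score merges spot fluorescence near 667 nm with spot signal-to-noise ratio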
[18] = tested on: Noggin (protein binding on small-molecule microarray); test: small molecules binding Noggin protein – biochemical, 635/667 nm fluorescence, primary screen (AID 1095); conditions: 635 nm fluorescence, higher = more signal;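 further: score merges 667 nm feature fluorescence with signal to noise over triplicate slides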
[19] = target: Neurogenic locus notch homolog protein 3 (Homo sapiens) (UniProt Q9UM47); test: small molecules binding NOTCH3 protein – biochemical, 635/667 nm fluorescence, primary screen (AID 1096); conditions: small-molecule microarray, 635 nm fluorescence, higher = more signal
[20] = probe aEGFR binding to arrayed compounds – biochemical, biotinylated probe, 635/667 nm fluorescence, primary screen (AID 1097); conditions: small-molecule microarray, higher = more signal;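 further: probe is a biotinylated anti-EGFR antibody binding compounds printed on slides; score combines fluorescence near 667 nm and signal to noise of each spot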

Pro-neuregulin-1, membrane-bound isoform (Homo sapiens), sequence (Q02297 whole entry, looked up, the tested form may be a part, canonical isoform): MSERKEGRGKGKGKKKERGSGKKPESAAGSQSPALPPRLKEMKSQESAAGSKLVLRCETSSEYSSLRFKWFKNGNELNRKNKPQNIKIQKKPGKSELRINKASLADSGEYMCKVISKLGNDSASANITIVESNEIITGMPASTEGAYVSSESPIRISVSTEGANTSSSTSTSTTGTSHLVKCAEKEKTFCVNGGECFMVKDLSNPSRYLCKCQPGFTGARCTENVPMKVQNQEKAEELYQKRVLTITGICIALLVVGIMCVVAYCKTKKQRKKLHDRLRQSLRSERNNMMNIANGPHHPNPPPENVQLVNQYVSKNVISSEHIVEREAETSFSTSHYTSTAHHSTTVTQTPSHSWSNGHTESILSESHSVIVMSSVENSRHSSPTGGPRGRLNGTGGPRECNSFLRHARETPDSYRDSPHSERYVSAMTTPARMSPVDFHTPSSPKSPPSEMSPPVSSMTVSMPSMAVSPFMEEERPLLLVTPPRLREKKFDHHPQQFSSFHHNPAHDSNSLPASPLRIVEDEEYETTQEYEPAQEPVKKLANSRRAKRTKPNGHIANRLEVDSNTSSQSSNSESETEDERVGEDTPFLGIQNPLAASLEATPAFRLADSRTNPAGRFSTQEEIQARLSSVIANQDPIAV
Neurogenic locus notch homolog protein 3 (Homo sapiens), sequence (Q9UM47 whole entry, looked up): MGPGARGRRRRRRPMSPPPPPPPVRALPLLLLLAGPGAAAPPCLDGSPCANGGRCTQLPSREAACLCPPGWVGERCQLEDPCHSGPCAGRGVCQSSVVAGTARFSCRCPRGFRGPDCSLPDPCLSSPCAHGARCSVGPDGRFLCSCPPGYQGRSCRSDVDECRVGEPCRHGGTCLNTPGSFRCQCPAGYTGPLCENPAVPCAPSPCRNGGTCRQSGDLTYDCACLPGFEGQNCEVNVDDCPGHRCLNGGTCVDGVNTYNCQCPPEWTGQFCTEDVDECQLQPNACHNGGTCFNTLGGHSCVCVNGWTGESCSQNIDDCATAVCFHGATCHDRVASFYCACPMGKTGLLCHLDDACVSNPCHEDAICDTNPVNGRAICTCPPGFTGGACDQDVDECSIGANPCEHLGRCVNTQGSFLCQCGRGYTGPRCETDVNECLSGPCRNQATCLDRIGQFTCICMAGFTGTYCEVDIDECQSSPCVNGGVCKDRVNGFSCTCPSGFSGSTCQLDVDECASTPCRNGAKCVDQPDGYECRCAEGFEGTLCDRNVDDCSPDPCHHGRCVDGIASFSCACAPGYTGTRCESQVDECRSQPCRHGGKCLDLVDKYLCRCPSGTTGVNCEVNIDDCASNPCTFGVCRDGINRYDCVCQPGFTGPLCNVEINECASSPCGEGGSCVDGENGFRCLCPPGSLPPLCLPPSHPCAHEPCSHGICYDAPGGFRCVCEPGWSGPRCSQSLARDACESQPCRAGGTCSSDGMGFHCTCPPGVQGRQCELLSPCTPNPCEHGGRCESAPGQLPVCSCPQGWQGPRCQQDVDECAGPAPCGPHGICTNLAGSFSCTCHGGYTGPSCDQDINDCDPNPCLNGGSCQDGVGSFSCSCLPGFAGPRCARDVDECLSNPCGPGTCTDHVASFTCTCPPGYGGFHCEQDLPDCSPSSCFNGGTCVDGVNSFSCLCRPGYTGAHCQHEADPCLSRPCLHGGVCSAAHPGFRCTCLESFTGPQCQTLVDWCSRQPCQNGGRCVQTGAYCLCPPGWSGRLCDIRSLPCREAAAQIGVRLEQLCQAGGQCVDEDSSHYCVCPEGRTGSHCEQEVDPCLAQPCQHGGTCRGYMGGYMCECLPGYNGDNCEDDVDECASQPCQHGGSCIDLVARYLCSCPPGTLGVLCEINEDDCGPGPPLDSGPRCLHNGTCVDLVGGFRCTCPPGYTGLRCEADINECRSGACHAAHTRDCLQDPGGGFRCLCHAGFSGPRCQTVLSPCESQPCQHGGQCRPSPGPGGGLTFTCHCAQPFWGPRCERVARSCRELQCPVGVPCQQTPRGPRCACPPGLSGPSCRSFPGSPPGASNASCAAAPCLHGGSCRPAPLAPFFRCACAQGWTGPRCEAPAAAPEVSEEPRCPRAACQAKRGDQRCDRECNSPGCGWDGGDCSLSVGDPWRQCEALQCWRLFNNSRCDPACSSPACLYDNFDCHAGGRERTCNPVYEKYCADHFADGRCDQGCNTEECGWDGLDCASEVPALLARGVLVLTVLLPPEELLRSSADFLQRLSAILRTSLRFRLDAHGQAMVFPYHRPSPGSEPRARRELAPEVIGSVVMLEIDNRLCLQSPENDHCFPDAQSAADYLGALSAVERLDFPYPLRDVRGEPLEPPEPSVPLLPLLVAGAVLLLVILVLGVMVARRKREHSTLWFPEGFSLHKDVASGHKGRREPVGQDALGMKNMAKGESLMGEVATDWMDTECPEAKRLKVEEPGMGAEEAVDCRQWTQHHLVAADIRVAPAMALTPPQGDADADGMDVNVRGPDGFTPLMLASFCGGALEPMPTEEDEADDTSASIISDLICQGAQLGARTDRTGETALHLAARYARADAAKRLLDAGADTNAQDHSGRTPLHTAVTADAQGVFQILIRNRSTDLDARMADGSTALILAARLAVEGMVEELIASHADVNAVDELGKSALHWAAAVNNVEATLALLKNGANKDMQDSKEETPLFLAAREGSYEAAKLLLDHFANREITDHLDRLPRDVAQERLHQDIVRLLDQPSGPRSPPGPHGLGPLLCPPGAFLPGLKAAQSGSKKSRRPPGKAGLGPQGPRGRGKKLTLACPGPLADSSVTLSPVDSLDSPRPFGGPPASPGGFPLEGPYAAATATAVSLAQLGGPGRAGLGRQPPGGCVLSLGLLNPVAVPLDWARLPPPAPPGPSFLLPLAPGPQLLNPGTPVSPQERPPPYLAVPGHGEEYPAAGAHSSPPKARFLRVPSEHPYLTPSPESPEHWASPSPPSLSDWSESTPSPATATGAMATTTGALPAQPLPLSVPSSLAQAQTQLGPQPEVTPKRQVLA
Torsin-1A-interacting protein 2 (Homo sapiens), sequence (Q8NFQ8 whole entry, looked up): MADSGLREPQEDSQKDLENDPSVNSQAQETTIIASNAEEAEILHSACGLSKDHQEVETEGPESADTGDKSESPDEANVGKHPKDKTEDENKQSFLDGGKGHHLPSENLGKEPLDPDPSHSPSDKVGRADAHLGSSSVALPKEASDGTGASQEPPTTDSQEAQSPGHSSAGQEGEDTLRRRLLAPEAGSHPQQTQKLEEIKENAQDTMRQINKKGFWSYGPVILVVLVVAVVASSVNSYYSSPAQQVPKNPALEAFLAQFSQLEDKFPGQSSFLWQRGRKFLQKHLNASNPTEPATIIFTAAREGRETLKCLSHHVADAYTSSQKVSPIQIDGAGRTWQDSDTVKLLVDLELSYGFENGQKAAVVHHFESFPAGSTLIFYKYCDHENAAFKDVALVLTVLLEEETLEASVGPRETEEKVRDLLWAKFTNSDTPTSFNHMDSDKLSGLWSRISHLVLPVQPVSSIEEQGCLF

SMILES | composite z-score [1] | composite z-score [2] | composite z-score [3] | composite z-score [4] | composite z-score [5] | composite z-score [6] | composite z-score [7] | z-score [8] | composite z-score [9] | composite z-score [10] | composite z-score [11] | z-score [12] | z-score [13] | z-score [14] | composite z-score [15] | z-score [16] | composite z-score [17] | composite z-score [18] | composite z-score [19] | composite z-score [20]
CC(C)N1CC=CC23O[C@@H]4/C=C\CCCOC(=O)C4[C@H]2C(=O)N(C(C)CO)[C@@H]3C1=O (stereo not given in full) | -0.396 | -0.237 | -0.201 | -0.789 | -0.911 | 0.383 | 0.522 | -0.798 (inactive) | -0.588 | -0.303 | 0.336 | -1 (inactive) | -1.09 (inactive) | -1.08 (inactive) | 1.95 | 1.8 (inactive) | -0.174 | -1.25 | -0.155 | -0.297
C=CC[C@H](O)c1ccc(O)c2ccccc12 | -0.112 | 0.821 | -0.0558 | 0.513 | 0.61 | 0.826 | 1.3 | -0.0666 (inactive) | 0.193 | 0.0749 | 1.56 | -7.13 (inactive) | -17.9 (active) | 8.59 (active) | 1.71 | 1.49 (inactive) | 0.0277 | 1.07 | 1.07 | -0.0151
CCCC=C(CCC)[C@@H](NC(=O)c1ccc(C(=O)OC)cc1)c1ccc(C(=O)OC)cc1 | 0.0362 | -0.312 | 0.355 | -0.327 | 0.423 | 0.203 | -0.166 | 1.24 (inactive) | 0.484 | 2.54 | 0.0599 | 0.57 (inactive) | 0.311 (inactive) | 0.182 (inactive) | 2.85 | -1.29 (inactive) | 0.177 | 0.294 | 0.251 | 0.0173
CCCCCN1CC=CC23O[C@@H]4/C=C\CCCOC(=O)C4[C@H]2C(=O)N(CCO)[C@@H]3C1=O (stereo not given in full) | 0.0382 | 0.351 | -0.133 | -0.148 | -0.326 | 0.913 | 1.5 | -0.345 (inactive) | -0.345 | -0.223 | -0.0525 | -0.402 (inactive) | -1.15 (inactive) | -1.46 (inactive) | 3.42 | 3.22 (inactive) | -0.134 | 0.486 | -0.285 | -0.0987
COc1ccc([Si](C)(C)[C@H]2[C@H](CC(=O)N3CCC[C@H]3CO)O[C@@]3(C(=O)N(Cc4cccc(N5CCCCC5=O)c4)c4ccccc43)[C@@H]2C)cc1 | -0.381 | 0.519 | -0.126 | 0.682 | 0.757 | 0.836 | 1.14 | -3.74 (inactive) | 0.0346 | -0.0296 | 1.52 | -0.439 (inactive) | 0.294 (inactive) | -1.23 (inactive) | 1.98 | 0.561 (inactive) | -0.174 | 1.23 | 1.09 | -0.139
